Structures are written as SMILES. Activity calls are given as the source filed them.

Test [1] has as its target NADPH oxidase 4 (Homo sapiens) (UniProt Q9NPH5). The test is described as follows: compounds shifting NOX4 Amplex Red fluorescence – cell-based, HEK293-NOX4, tetracycline-induced, NOX inhibitor project, primary screen (AID 1160). Conditions: HEK293-NOX4, Amplex Red H2O2 fluorescence, 45 min; higher = more signal, called active from +8 up or from −8 down.
Test [2] has as its target NADPH oxidase 5 (Homo sapiens) (UniProt Q96PH1). Nature of the test: compounds shifting NOX5 Amplex Red fluorescence – cell-based, HEK293-NOX5, NOX inhibitor project, primary screen (AID 1161). Conditions: HEK293-NOX5, ionomycin, 45 min, higher = more signal.
Test [3] is described as follows: compound effects on lung adenocarcinoma cell viability – A549, calcein-AM fluorescence, 48 h, basal, profiling panel (AID 1162). Note: test concentration not given here. To be noted: higher = more signal.
Test [4] can be described thus: compound effects on differentiated 3T3-L1 adipocyte viability – cell-based, 3T3-L1 adipocytes, calcein-AM fluorescence, 48 h, basal, profiling panel (AID 1163). Note: test concentration not given here. Conditions: 3T3-L1 adipocytes viability, higher = more signal.
The nature of test [5]: compound effects on hepatocellular carcinoma cell viability – HepG2, calcein-AM fluorescence, 48 h, basal, profiling panel (AID 1164). Note: test concentration not given here. To be noted: higher = more signal.
Test [6] in a line: compound effects on multiple myeloma cell viability – MM1S, calcein-AM fluorescence, 48 h, basal, profiling panel (AID 1165).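 Note: viability of MM1S multiple myeloma cells under basal unstimulated conditions; test concentration not given here.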 To be noted: higher = more signal.
A short description of test [7]: calcein-AM signal in unstimulated myeloma cells – cell-based, calcein-AM fluorescence, 48 h, PK04 Diversity Set, profiling panel (AID 1166).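 Note: cells grown under basal conditions without added stimulus; test concentration not given here.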 Conditions: RPMI8226 myeloma viability, higher = more signal.
The nature of test [8]: JC-1 mitochondrial signal, unstimulated HepG2 cells – cell-based, JC-1 fluorescence, 24 h, 100 nL compound, profiling panel (AID 1167). Note: test concentration not given here. Conditions: HepG2 mitochondrial potential, higher = more signal.
Test [9] in a line: JC-1 mitochondrial signal, unstimulated adipocytes – cell-based, JC-1 fluorescence, 3T3-L1 adipocytes, 24 h, 100 nL compound, profiling panel (AID 1168). Note: test concentration not given here. Conditions: JC-1 mitochondrial fluorescence, higher = more signal, called active from +8 up or from −8 down.
Test [10] is described as follows: JC-1 mitochondrial signal, unstimulated myeloma cells – cell-based, JC-1 fluorescence, RPMI8226, 24 h, 100 nL compound, profiling panel (AID 1169). Note: test concentration not given here. To be noted: JC-1 mitochondrial potential fluorescence, higher = more signal.
Test [11] in a line: JC-1 mitochondrial signal, unstimulated MM1S myeloma – cell-based, JC-1 fluorescence, 24 h, 100 nL compound, profiling panel (AID 1170). Note: test concentration not given here. To be noted: MM1S mitochondrial potential, higher = more signal.
Test [12] is described as follows: resazurin metabolic signal in A549 cells – cell-based, resazurin fluorescence, 24 h, PK04 Diversity Set, profiling panel (AID 1171). Note: test concentration not given here. Conditions: A549 viability, higher = more signal, called active from +8 up or from −8 down. For orientation: The colour change of resazurin is a common sign of viable cells or microbes.
A short description of test [13]: resazurin metabolic signal in HepG2 cells – cell-based, resazurin fluorescence, 24 h, PK04 Diversity Set, profiling panel (AID 1172). Note: test concentration not given here. To be noted: HepG2 viability, higher = more signal.
The nature of test [14]: budding yeast growth changes without added modifier – OD600, strain BY4716, 24 h, basal condition, primary screen (AID 1173). To be noted: S. cerevisiae BY4716 growth, OD600, 24 h; higher = more signal, called active from +8 up or from −8 down.
A short description of test [15]: viability profiling in MM1S myeloma cells – cell-based, resazurin fluorescence, basal, 24 h, PK04 Diversity Set, profiling panel (AID 1174). Note: test concentration not given here. Conditions: higher = more signal, called active from +8 up or from −8 down.
For test [16], the target named is Dihydroorotate dehydrogenase (quinone), mitochondrial (Plasmodium falciparum (isolate 3D7)) (UniProt Q08210). Nature of the test: inhibition of P. falciparum DHODH – biochemical, C-terminal His tag, absorbance 600 nm, primary screen (AID 1175).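 Note: recombinant parasite enzyme with a five histidine tag at its C terminus; test concentration not given here.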 To be noted: PfDHODH enzyme, DCIP absorbance 600 nm; higher = more signal, called active from +8 up or from −8 down.
Test [17] can be described thus: growth modulation of vineyard yeast isolate – strain RM11-1a, OD600, basal, 24 h, primary screen (AID 1177).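 Note: cultures grown under basal conditions with no added stressor; test concentration not given here.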 Conditions: S. cerevisiae RM11-1a growth, OD600, 24 h; higher = more signal, called active from +8 up or from −8 down.
Test [18] in a line: growth of efflux-deficient E. coli DRC39 – strain DRC39, OD650, 24 h, E. coli filamentation inducers, primary screen (AID 1178).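 Note: growth measured as culture turbidity by optical density at 650 nm; test concentration not given here.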 To be noted: E. coli DRC39 acrAB, higher = more signal, called active from +8 up or from −8 down.
Test [19] is described as follows: growth of efflux-deficient E. coli DRC39 – strain DRC39, OD650, 48 h, E. coli filamentation inducers, primary screen (AID 1179).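 Note: screen aims at cell division blockers that make cells filament.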 To be noted: E. coli DRC39 delta-acrAB growth, higher = more signal, called active from +8 up or from −8 down.
The nature of test [20]: viability profiling in RPMI8226 myeloma cells – cell-based, resazurin fluorescence, basal, 24 h, PK04 Diversity Set, profiling panel (AID 1180).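 Note: RPMI8826 multiple myeloma cell line at 5000 cells per well; test concentration not given here.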 To be noted: higher = more signal.

NADPH oxidase 5 (Homo sapiens), sequence (Q96PH1 whole entry, looked up): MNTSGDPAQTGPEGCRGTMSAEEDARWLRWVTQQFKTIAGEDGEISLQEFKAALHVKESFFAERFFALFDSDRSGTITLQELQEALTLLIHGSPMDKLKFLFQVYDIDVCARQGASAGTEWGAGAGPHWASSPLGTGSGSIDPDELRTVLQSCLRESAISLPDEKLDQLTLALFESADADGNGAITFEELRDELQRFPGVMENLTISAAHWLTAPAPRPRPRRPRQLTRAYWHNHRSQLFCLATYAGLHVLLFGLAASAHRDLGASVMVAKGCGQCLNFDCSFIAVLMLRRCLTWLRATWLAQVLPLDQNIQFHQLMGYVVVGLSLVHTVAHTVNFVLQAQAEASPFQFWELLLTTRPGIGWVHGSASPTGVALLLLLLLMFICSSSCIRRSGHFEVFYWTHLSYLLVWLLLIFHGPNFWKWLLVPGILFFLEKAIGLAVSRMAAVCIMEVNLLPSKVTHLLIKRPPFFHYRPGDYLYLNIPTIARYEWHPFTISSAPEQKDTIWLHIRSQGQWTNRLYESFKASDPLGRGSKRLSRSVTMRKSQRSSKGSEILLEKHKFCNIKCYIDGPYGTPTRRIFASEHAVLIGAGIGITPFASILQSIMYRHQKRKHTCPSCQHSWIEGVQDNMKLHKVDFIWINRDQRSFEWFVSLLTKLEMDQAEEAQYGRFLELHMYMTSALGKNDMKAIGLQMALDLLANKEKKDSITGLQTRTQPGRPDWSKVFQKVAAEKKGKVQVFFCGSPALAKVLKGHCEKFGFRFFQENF
NADPH oxidase 4 (Homo sapiens), sequence (Q9NPH5 whole entry, looked up): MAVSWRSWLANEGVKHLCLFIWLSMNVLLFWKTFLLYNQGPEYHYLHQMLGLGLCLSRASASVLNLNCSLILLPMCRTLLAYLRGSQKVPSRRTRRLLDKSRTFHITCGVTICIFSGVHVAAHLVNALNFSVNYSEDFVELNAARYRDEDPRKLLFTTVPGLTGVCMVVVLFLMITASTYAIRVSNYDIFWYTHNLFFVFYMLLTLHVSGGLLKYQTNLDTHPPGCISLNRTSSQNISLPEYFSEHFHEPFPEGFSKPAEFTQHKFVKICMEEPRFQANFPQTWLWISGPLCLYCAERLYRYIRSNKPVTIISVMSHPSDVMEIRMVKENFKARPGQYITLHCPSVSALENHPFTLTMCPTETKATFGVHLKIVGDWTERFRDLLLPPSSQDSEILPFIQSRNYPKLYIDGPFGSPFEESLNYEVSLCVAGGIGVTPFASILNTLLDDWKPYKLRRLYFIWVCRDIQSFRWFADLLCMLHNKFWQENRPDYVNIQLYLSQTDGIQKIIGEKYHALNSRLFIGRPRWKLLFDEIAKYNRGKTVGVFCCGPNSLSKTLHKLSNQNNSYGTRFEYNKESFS
Dihydroorotate dehydrogenase (quinone), mitochondrial (Plasmodium falciparum (isolate 3D7)), sequence (Q08210 whole entry, looked up): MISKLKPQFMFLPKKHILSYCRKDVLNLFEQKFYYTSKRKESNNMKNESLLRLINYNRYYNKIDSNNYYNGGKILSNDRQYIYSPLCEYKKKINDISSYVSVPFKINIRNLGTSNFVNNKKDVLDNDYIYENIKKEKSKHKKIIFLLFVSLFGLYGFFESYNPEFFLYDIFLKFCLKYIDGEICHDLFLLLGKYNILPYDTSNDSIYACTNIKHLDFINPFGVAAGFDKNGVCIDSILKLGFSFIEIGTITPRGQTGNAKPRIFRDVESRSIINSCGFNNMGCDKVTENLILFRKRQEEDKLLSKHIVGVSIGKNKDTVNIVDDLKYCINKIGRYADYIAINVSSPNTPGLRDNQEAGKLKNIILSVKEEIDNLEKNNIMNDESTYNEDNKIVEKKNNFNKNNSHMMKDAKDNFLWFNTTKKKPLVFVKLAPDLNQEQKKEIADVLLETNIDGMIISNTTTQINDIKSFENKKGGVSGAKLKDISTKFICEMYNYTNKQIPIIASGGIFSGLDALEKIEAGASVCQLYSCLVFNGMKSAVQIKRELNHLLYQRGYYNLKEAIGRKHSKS

Consider `C/C=C/[C@@H](CCn1cc(CCO[Si](C(C)C)(C(C)C)C(C)C)nn1)[Si](C)(C)c1ccc(OC)cc1`, for which the z-score in [1] was 0.0135 (inactive); in [2] it was -0.497; in test [3], 1.74; in [4], 0.925; in [5] it was 0.359; in [6], -1.17. The z-score is -1.21 in [7]; 3.71 in test [8]; 1.12 (inactive) in [9]; 0.236 in test [10]; 2.03 in [11]; 7.86 (inactive) in test [12]. In addition, the z-score in test [13] is 4.46; in test [14] it was -2.21 (inactive); in test [15], 1.91 (inactive); in test [17], -4 (inactive); in test [18], 2.42 (inactive); in test [19], 1.89 (inactive). Moreover, the z-score in [20] was 5.22. In addition, the composite z-score in test [16] was -1.14 (inactive).

Turning to `C=C(C(=O)CC[C@H](OC(C)=O)c1ccc(CO)o1)C(C)C`, the z-score was 0.382 (inactive) in [1]; -0.706 in [2]; -0.708 in [3]; 2.11 in test [4]; -1.14 in test [5]; -2.73 in test [6]. In addition, the z-score in test [7] is -0.639; in test [8] it was 0.672; in test [9], 2.3 (inactive); in test [10], -0.378; in [11], 0.548; in [12], -0.158 (inactive). The z-score in test [13] is 0.0204; in test [14] it was -0.273 (inactive); in test [15], 0.0516 (inactive); in test [17], -0.487 (inactive); in test [18], 1.63 (inactive); in test [19] it was 0.359 (inactive). Besides, in test [20], the z-score worked out at 0.739. Besides, in test [16], the composite z-score is -0.969 (inactive).

In the case of `[N-]=[N+]=NCc1ccccc1C[C@]1(C(=O)NCc2ccccc2)N=C(c2ccc(OCCCO)cc2)O[C@H]1c1ccccc1`, the z-score is 1.24 (inactive) in [1]; 0.0397 in test [2]; -2.79 in test [3]; 0.457 in [4]; -2.82 in test [5]; -2.07 in test [6]. Further, the z-score in test [7] is -2.78; in test [8] it was 0.671; in test [9], 0.371 (inactive); in test [10], -0.819; in [11], -1.6; in test [12], 0.225 (inactive). Further, the z-score was 0.643 in [13]; 2.86 (inactive) in test [14]; -0.295 (inactive) in test [15]; 4.01 (inactive) in [17]; 3.49 (inactive) in test [18]; 1.24 (inactive) in [19]. For the same molecule, the z-score in test [20] was -0.29. Moreover, in test [16], the composite z-score was 2.37 (inactive).

Turning to `COC(=O)[C@@]1(CCC(=O)OC(C)(C)C)COC(c2ccc(OCCCO)cc2)=N1`, the z-score in test [1] is 0.562 (inactive); in test [2], -2.25; in [3], 0.196; in test [4], 1.52; in test [5] it was -0.528; in [6], 0.203. Further, the z-score in test [7] is -0.0712; in [8], -0.407; in test [9], -0.0189 (inactive); in test [10], 0.614; in [11], 0.396; in test [12], 0.307 (inactive). Besides, the z-score is 0.863 in [13]; -1.27 (inactive) in test [14]; 0.867 (inactive) in test [15]; -0.612 (inactive) in test [17]; 2.83 (inactive) in test [18]; 1.14 (inactive) in [19]. In addition, in test [20], the z-score is 1.1. Further, the composite z-score in test [16] is -0.402 (inactive).

On to `CCCCCCC#C[Si](O[C@H](c1ccccc1)c1cn(Cc2ccccc2)nn1)(C(C)C)C(C)C`, for which the z-score in test [1] is 0.369 (inactive); in [2] it was -1.87; in test [3], 1.68; in [4] it was 0.28; in [5] it was -0.316; in [6] it was 0.163. The z-score in test [7] was 0.0412; in test [8] it was 6.57; in [9], 2.09 (inactive); in test [10], 0.548; in [11], -0.198; in [12] it was 4.71 (inactive). The z-score in [13] is 2.52; in [14], -0.382 (inactive); in test [15] it was 2.12 (inactive); in test [17], -0.486 (inactive); in test [18], 2.12 (inactive); in [19], 1.36 (inactive). Besides, the z-score in [20] was 2.68. The composite z-score in [16] was 0.337 (inactive).

Take `COc1c(C)cc(-c2cc3c(c(CCc4ccccc4)n2)[Si](C(C)C)(C(C)C)OC3)cc1C`: the z-score in test [1] is 0.907 (inactive); in [2], -0.11; in test [3] it was 0.483; in test [4] it was 1.27; in test [5], -0.277; in test [6], -1.5. Moreover, the z-score in test [7] is 0.0965; in test [8], -2.26e-05; in [9], 0.334 (inactive); in test [10], 0.667; in [11], 0.168; in [12] it was 1.38 (inactive). The z-score is 1.64 in [13]; -0.966 (inactive) in [14]; 1.93 (inactive) in test [15]; -1.43 (inactive) in [17]; 1.75 (inactive) in [18]; 1.08 (inactive) in test [19]. In [20], this molecule came in with a z-score of 1.37. Further, in test [16], the composite z-score was -0.545 (inactive).

Turning to `CC(C)(C)OC(=O)CC[C@]1(C(=O)NCc2ccccc2)N=C(c2ccc(OCCCO)cc2)O[C@H]1c1ccccc1N=[N+]=[N-]`, the z-score was -0.17 (inactive) in [1]; -2.3 in [2]; 0.117 in [3]; 2.99 in [4]; -0.957 in test [5]; -0.369 in test [6]. Moreover, the z-score in [7] is -1.52; in [8], 2.24; in [9], 2.6 (inactive); in test [10], -0.578; in test [11] it was -0.669; in test [12], -0.413 (inactive). The z-score in test [13] was 0.384; in [14], 0 (inactive); in test [15] it was -0.439 (inactive); in [17] it was 0.892 (inactive); in test [18], 3.14 (inactive); in test [19] it was 1.08 (inactive). This molecule also gave a z-score in test [20] of -0.2. The composite z-score in [16] is 1.18 (inactive).

Regarding `CC(C)(C)OC(=O)CC[C@@]1(C(=O)NCc2ccccc2)N=C(c2ccc(OCCCO)cc2)O[C@@H]1c1ccccc1CN=[N+]=[N-]`, the z-score was -0.0643 (inactive) in test [1]; -1.35 in [2]; 1.09 in test [3]; 2.98 in [4]; -0.399 in test [5]; 0.507 in test [6]. Besides, the z-score in test [7] was -1.04; in test [8], 2.13; in test [9], 0.179 (inactive); in [10], -1.12; in test [11], 0.236; in test [12] it was 0.392 (inactive). The z-score in [13] is -0.169; in [14], -0.986 (inactive); in test [15], 0.725 (inactive); in [17], -0.496 (inactive); in test [18], 2.1 (inactive); in [19], 0.824 (inactive). In addition, in test [20], the z-score came out at 0.394. The composite z-score in test [16] was -0.182 (inactive).

Source of the values: PubChem BioAssay.
